# PostGolgi ctrl: yeast control strain growth, post-Golgi counter-screen. efflux-deficient yeast background strain, growth absorbance A615, 16 h. inhibition, % at 10 µM. 98,000 tested, 5% active. AID 738
# CYP2C9 inh: human CYP2C9 inhibition; CYP2C9 Supersomes, luciferin-H conversion, luminescence; inhibition, % at 5 µM; 96,000 tested, 20% active;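 active = blocking of liver enzyme CYP2C9 beyond about 50% at 5 µM, limit read from the data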
# Target sequence (P11712 whole entry, looked up): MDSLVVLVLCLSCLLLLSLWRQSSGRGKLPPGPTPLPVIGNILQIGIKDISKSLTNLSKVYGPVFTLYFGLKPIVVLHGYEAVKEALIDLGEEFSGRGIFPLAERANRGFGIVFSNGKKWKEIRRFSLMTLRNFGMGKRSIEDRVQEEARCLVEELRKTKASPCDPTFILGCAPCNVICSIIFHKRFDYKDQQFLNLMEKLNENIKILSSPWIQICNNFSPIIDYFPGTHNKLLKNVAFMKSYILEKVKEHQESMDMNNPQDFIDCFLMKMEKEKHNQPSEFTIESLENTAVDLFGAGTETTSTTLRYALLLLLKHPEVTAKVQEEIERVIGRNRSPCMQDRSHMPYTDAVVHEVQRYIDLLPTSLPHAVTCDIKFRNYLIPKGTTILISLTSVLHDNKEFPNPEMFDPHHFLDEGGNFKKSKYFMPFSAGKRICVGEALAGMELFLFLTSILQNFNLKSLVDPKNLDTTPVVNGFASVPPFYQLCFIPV
# PostGolgi yeast: growth inhibition of a yeast mutant, post-Golgi transport screen. post-Golgi transport phenotypic cell assay. inhibition, % at 10 µM. 98,000 tested, 0.9% active;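 note: yeast cells grown in 1536-well plates; yeast grown about 18 h at 30C before absorbance read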
# CYP2C19 act: increases human CYP2C19 enzyme activity; AID 1025; P33261; 96,000 tested, under 10 active; activation factor at 5 µM; recombinant CYP2C19, luciferin-H EGE luminescence; active compounds read high; 0 = fully inhibited enzyme, 1 = untreated enzyme;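 active = activation factor of at least 2 at 5 µM in the primary screen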;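 note: 0 = wells with 2.5 mM tranylcypromine and 1 = vehicle-only wells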
# CYP2C19 inh: inhibitors of human CYP2C19; P33261; CYP2C19 Supersomes, luciferin-H EGE luminescence, 30 min; 96,000 tested, 21% active; AID 778; inhibition, % at 5 µM;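 active = CYP2C19 inhibition above a set limit at 5 µM in the primary screen, cut at about 50% in these data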;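 note: plate controls were negative control wells for no effect and 2.5 mM tranylcypromine positive control for full effect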
# CYP2C9 act: activators of human CYP2C9. P11712. recombinant CYP2C9, luciferin-H conversion, luminescence; active compounds read high; factor 1 = untreated enzyme, 0 = blocked. activation factor at 5 µM. 96,000 tested, 1.4% active;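 active = activation factor of 2 or more for CYP2C9 at a 5 µM dose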;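 note: 0 = sulfaphenazole-blocked wells and 1 = vehicle-only wells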
# * marks the source's active call; other numbers are inactive results; / = no result shown. Rows were chosen to be rich in hits. Some 32% of all compounds tested hit in one or more screens of this group. Cut-off read from the data, not from the text of the source, unless noted: active = inhibition above about 30%; inactive = the rest.
SMILES,PostGolgi ctrl,CYP2C9 inh,PostGolgi yeast,CYP2C19 act,CYP2C19 inh,CYP2C9 act
CC(C)CNC(=O)C1CCN(c2ccc(S(=O)(=O)N3CCOCC3)cc2Cl)CC1,-0.1,55.7*,-5.2,0.6,39.8,0.4
CCN(CC)C(=O)Oc1ccc2c(=O)c(-c3ccccc3)coc2c1,-1.9,-38.8,-1.3,0.9,6.8,1.4
Cc1cc(Cl)ccc1OC(C)C(=O)Nc1ccc(S(=O)(=O)Nc2cnc3ccccc3n2)cc1 (stereo unspecified),35.2*,87.8*,27.3,1,-4.3,0.1
Cc1cc(NS(=O)(=O)c2ccc(NC(=O)C(C)Oc3ccc(Cl)cc3)cc2)no1 (stereo unspecified),3.9,-9.9,-0.5,1,-2.7,1.1
Nc1nc(SCC(=O)NCCCN2CCOCC2)nc2sc3c(c12)CCC3,-0.1,-6.9,-2.9,1,4.8,1.1
O=C(NCCc1ccc(Cl)cc1)C1CCN(S(=O)(=O)c2cccs2)CC1,3.6,79.3*,-11.8,0.2,84.4*,0.2
CSc1nnc(-c2sc3cc(Cl)ccc3c2Cl)n1C,20.2,23.9,4.9,0.5,52.5*,0.8
CN(CC(=O)NCCc1ccccc1)S(=O)(=O)c1ccc(Br)cc1,3.2,-76.3,-5.5,0.5,47.0,1.8
CNC(=O)NC(=O)CSc1ccc(NC(C)=O)cc1,3.5,-0.4,4.1,1,2.0,1
COC(=O)c1cc(Cl)c(NC(=O)c2ccc(C(C)(C)C)cc2)cc1OC,7.5,-58.0,-1.1,0.8,20.0,1.6
CS(=O)(=O)NCc1csc(-c2ccccc2)n1,25.5,6.9,18.4,0.9,5.2,0.9
Oc1c(C(c2ccco2)N2CCOCC2)sc2ncnn12 (stereo unspecified),0.7,45.9,-3.0,0.7,33.7,0.5
COc1ccc2oc(C(=O)OCC(=O)NC(=O)NC(C)C)c(C)c2c1,15.6,9.0,-14.6,0.9,14.5,0.9
Cc1cc(Nc2ccccc2)n(CCO)n1,6.5,16.6,-4.1,0.9,5.6,0.8
c1cc(Nc2ncnc3sccc23)cc(-c2nnc3n2CCCCC3)c1,2.4,-5.3,0.3,1.1,-5.4,1.1
COC(=O)CSc1nnc(CNC(=O)c2cccs2)n1-c1cc(OC)ccc1OC,18.4,-5.5,3.6,1.1,-5.6,1.1
O=C(OC(C(=O)NCC1CCCO1)c1ccc(F)cc1)c1cccs1 (stereo unspecified),-5.7,/,-7.4,/,/,/
CCN(CC)c1ccc(C2C3CCCCC3(O)CCN2CC(=O)N2CCCCC2)cc1 (stereo unspecified),4.2,-9.9,0.8,0.9,5.0,1.1
CC(C)c1nc2cc3ccccc3cc2[nH]1,5.0,12.8,9.3,0.9,11.5,0.9
C=CCOC(=O)Nc1ccc(Cl)cc1NC(=O)OCC=C,4.3,64.9*,1.6,0.1,92.6*,0.4
O=C(NC1CC1)C1CCN(c2ccc(S(=O)(=O)N3CCOCC3)cc2Cl)CC1,11.6,78.1*,-6.3,0.5,49.8,0.2
COC(=O)CSc1nnc(-c2ccc(S(=O)(=O)N3CCCCC3)cc2)o1,3.8,64.3*,-1.1,0.6,37.6,0.4
CSc1cccc(-n2c(C)cc(C(N)=O)c2C)c1,10.2,19.4,7.1,0.3,69.4*,0.8
O=C(CCCn1c(=S)[nH]c2cc3c(cc2c1=O)OCO3)N1CCN(C2CCCCC2)CC1,0.3,50.1*,-3.8,0.9,9.3,0.5
CCn1c(SCC#N)nc2c(c1=O)C1(CCCC1)Cc1ccccc1-2,51.6*,88.8*,0.3,0.4,59.6*,0.1
SMILES,PostGolgi ctrl,CYP2C9 inh,PostGolgi yeast,CYP2C19 act,CYP2C19 inh,CYP2C9 act
O=C(NC1CCCC1)c1ccc(CS(=O)(=O)c2ccc(Br)cc2)o1,18.3,86.2*,-2.2,0.9,10.5,0.1
Nc1cc(C(=O)OCC(=O)N2CCCC2)ccc1Cl,32.3*,40.9,5.7,0.8,17.5,0.6
Cc1ccc(NC(=O)c2ccc(OC(=O)CCN3C(=O)c4ccccc4C3=O)cc2)cc1,7.4,-16.0,-2.6,0.9,5.2,1.2
CC1(C)CC(=O)C(C(=O)CCCCC(=O)C2C(=O)CC(C)(C)CC2=O)C(=O)C1,-10.2,-19.4,-6.1,1.1,-11.5,1.2
Cc1ccc(NC(=O)/C(C#N)=C/c2ccc(C)s2)c(C)c1,12.8,1.4,-2.1,0.9,11.1,1
O=C(Nc1ccc(S(=O)(=O)N2CCCC2)cc1)c1cccnc1,-0.5,70.8*,-6.8,0.7,25.9,0.3
Nc1c(C(=O)OCC2CCCO2)c2nc3ccccc3nc2n1C1CCCC1 (stereo unspecified),48.2*,55.4*,9.0,0.8,19.9,0.4
COc1cc(OC)c(OC)cc1/C=N/N(C)c1ccccc1,44.8*,70.2*,1.7,0.7,32.6,0.3
CN(Cc1nc2ccccc2c(=O)[nH]1)CC(O)COCc1ccco1 (stereo unspecified),-2.2,-8.2,-0.2,1,2.6,1.1
C=CCS/C(=N\n1cnc2ccccc2c1=O)N1CCCCC1,5.3,51.3*,-7.9,0.8,16.4,0.5
CC(C)(C)NC(=O)NC(=O)COC(=O)CCCc1c[nH]c2ccccc12,3.4,21.2,-0.6,0.6,39.1,0.8
O=C(c1cccc(F)c1)N1CCN(C2CCCCC2)CC1,-11.6,-0.1,10.6,0.9,12.1,1
CCc1ccccc1N(CC(=O)O)S(C)(=O)=O,3.0,-18.9,0.0,1.1,-14.2,1.2
O=C(O)c1cccc(S(=O)(=O)N2CCCC2)c1,-1.8,21.2,-3.0,0.9,6.5,0.8
CC(=O)Oc1ccc(C(=O)Nc2nnc(C)s2)cc1,2.0,-2.2,30.4*,0.9,14.0,1
COC(=O)c1cccc(S(=O)(=O)N(Cc2ccco2)Cc2cc3cc(OC)c(OC)cc3[nH]c2=O)c1,3.5,23.2,-1.4,0.9,13.0,0.8
CCOC(=O)c1cnc2c(C)c(-c3ccccc3)[nH]n2c1=O,8.8,21.8,7.2,1.1,-10.3,0.8
COC(=O)c1cccc(NC2CC(=O)N(c3ccc(OC)c(OC)c3)C2=O)c1 (stereo unspecified),-0.1,10.1,8.8,0.5,53.1*,0.9
COC(=O)CCN(C(C)=O)c1ccc(N)cc1,40.1*,-6.8,-7.1,1,-3.3,1.1
COc1ccc(C)cc1S(=O)(=O)N(C)CC(=O)NCc1ccco1,0.3,51.4*,-3.8,0.7,27.0,0.5
CCCC(=O)NC(c1ccc(OC)c(OC)c1)c1c(O)ccc2ccccc12 (stereo unspecified),27.4,70.9*,-0.7,0.3,74.0*,0.3
COC(=O)c1ccc(OC)cc1OCC(=O)N1CCN(c2ccc(F)cc2)CC1,4.0,32.5,3.9,0.4,64.5*,0.7
CCN(Cc1cc2ccccc2[nH]c1=O)S(=O)(=O)c1ccccc1,30.5*,59.4*,0.2,0.2,81.2*,0.4
C=CCn1c(=O)c2c(nc(Br)n2Cc2ccccc2Cl)n(C)c1=O,6.7,4.3,-1.4,0.3,70.9*,1
COc1ccc2[nH]c(=O)c(CN(CCO)S(=O)(=O)c3c(C)ccc4nsnc34)cc2c1,6.5,11.6,-3.0,0.8,21.9,0.9
